From PubChem BioAssay
DT40 TDP1 CPT – growth inhibition of DT40 Tdp1-/-;hTDP1 cells with camptothecin (screen for TDP1 inhibitors) | chicken DT40 Tdp1-/-;hTDP1 cells + 20 nM CPT, ATP luminescence, 48 h | Potency, µM (titrated, usually from 46.2 µM), for the others: at the top dose activity change, negative = growth inhibition, most hits filed as inhibitors | 12% of 420,000 active; also: potency is read from the fitted curve at half-maximal effect; nearly all actives have a fitted effect of over 55% in size
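Chicken DT40 Tdp1-/- cells stably complemented with human TDP1 were seeded at 400 cells/well in medium containing 20 nM camptothecin, exposed to pin-transferred compounds, and grown at 37 °C for at least 48 hr. Viability was read as ATP luminescence.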
TDP1 inh – inhibitors of human tyrosyl-DNA phosphodiesterase TDP1. recombinant TDP1, AlphaScreen DNA substrate cleavage. Potency, µM (doses to about 130 µM), for the others: top-dose activity change, negative = inhibition, hits mostly inhibitors. 0.28% of 350,000 active. AID 485290; also: potency is read from the fitted curve at half-maximal effect; nearly all actives have a fitted effect of over 40% in size
Target sequence (Q9NUW8 whole entry, looked up): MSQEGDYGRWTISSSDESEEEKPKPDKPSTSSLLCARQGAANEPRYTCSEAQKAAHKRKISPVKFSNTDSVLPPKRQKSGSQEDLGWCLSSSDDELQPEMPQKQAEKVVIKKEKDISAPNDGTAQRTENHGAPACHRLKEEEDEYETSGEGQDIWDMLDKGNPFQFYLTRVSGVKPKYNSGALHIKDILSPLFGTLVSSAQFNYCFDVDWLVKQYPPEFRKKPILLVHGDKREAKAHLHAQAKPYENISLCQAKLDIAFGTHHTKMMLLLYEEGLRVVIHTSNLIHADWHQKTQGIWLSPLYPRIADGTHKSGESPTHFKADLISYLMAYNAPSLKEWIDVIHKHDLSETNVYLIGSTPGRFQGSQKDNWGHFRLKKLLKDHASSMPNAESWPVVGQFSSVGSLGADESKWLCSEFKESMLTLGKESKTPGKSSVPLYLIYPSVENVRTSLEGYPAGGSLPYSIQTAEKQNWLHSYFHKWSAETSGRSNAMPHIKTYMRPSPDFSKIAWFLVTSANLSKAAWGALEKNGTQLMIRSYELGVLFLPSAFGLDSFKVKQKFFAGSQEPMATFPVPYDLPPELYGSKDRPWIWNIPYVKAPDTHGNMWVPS
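Compounds were preincubated with Tdp1 (1 nM final) for 15 min at room temperature before substrate (15 nM final) started a 5 min reaction; beads (10 ug/ml final) were then added for 10 min before AlphaScreen detection.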
ELG1 DNA repair – inhibitors of ELG1-dependent DNA repair in HEK293T cells. HEK293T ELG1-luciferase reporter, luminescence, 16 h; DNA damage induced by 5-fluorouridine. Potency, µM (titrated, usually from 46.1 µM), inactives show at the highest dose activity change, negative = inhibition, usual class: inhibitors. 2.3% of 330,000 active; also: potency is read from the fitted curve at half-maximal effect; nearly all actives have a fitted effect of over 55% in size
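In this reporter screen, reduction of luminescence relative to DMSO vehicle indicated activity. Compounds and 5-fluorouridine were added together to 2,000 cells per well, incubated for 16 hr at 37 °C, then developed with ONE-Glo.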
DT40 TDP1 no CPT – qHTS for Inhibitors of human tyrosyl-DNA phosphodiesterase 1 (TDP1): qHTS in cells in absence of CPT | 15% of 420,000 active | DT40 Tdp1-/- hTDP1 cells, no CPT, ATP luminescence, 48 h | Potency, µM (series often up to 46.2 µM), for the others: at the top dose activity change, negative = growth inhibition, hits mostly inhibitors | AID 686978, 2013; also: potency is read from the fitted curve at half-maximal effect; nearly all actives have a fitted effect of over 55% in size
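A cellular qHTS used chicken DT40 cells lacking endogenous Tdp1 but carrying stably transfected human TDP1. Compounds were applied without camptothecin, and cell growth kinetics were judged by ATP-dependent luminescence after ≥48 hr.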
Giardia killer – Giardia lamblia killing; 0.15% of 340,000 active; Giardia lamblia trophozoite viability; activity change, % at 7.66 µM, hits read low; in the data active = activity change below about -80%; inconclusive = between about -30% and that limit;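 also: parasites exposed to compound for two days anaerobically before the ATP read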
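Luminescence from cellular ATP indicates surviving trophozoites (100 cells/well) following 48 hrs anaerobic compound treatment at 37 deg C; signal develops 15-30 min at room temperature.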
IL-1B inflam inh – inflammasome signaling inhibition, IL-1 beta readout. AID 743279. activity change, % at 57.5 µM. 4.7% of 360,000 active. THP-1 LPS/ATP IL-1B secretion, AlphaLISA, 16 h; stronger effect = lower value; in the data active = activity change below about -50%; inconclusive = mostly about -30% to -49%
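Secreted IL-1B measured by AlphaLISA bead assay after 16 h compound exposure of THP-1 cells; compounds (final up to 57.5 uM) added 1 h before LPS (250 ng/mL) and ATP (1.25 mM) stimulation; lower signal means less secretion.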
* marks the source's active call; other numbers are inactive results; u = inconclusive; x = no result given; [ ] = remark or other dose. An excerpt weighted towards active compounds, which were near 19% of everything screened. Unless noted, calls follow the shape of the dose curve; as a rule, active = well fitted curve in the direction sought with a large enough effect; inconclusive = small, poorly fitted or top-dose-only effect, or another doubt; inactive = no such curve, though single readings can be large; an effect the other way counts as inactive or inconclusive. % is scaled to controls: 0 for no effect and ±100 for the full control effect.

SMILES | DT40 TDP1 CPT | TDP1 inh | ELG1 DNA repair | DT40 TDP1 no CPT | Giardia killer | IL-1B inflam inh
COCCNC(=O)C1(C)CCN(Cc2ccc(C(C)C)cc2)C1 (centres undefined) | u | x | x | 20.6µM* | x | 1.3
Nc1ccc2c(c1)C(=O)N(c1ccc3ccccc3c1)C2=O | 1.5% | 0.3% | x | -18.4% | 7.6 | x
CCCN(C(=O)Cn1cnc2onc(-c3ccc(F)cc3)c2c1=O)c1cccc(Cl)c1 | u | 0.0% | x | u | x | x
CCc1cccc(C)c1Nc1nn2c(=O)c3ccccc3nc2s1 | 11.6µM* | x | x | 23.1µM* | x | x
COc1ccc2c(c1)[nH]c1c(=O)n(/N=C/C3C(C)C=C(C)CC3C)c(=O)[nH]c12 (centres undefined) | u | 4.9% | u | u | 1.3 | 5.8
CCn1c(SCC(=O)Nc2cccc(NC(=O)c3ccco3)c2)nnc1-c1cccs1 | u | 8.4% | u | 16.4µM* | -3.6 | -12.6
Cc1cccc(/C=C/C(=O)c2ccc(NC3=NCCCS3)cc2)c1 | 13µM* | 5.7% | 14.1% | 7.31µM* | -5.8 | -86.7*
COc1ccccc1CNC(=O)c1ccc(-c2nc(CS(=O)(=O)c3ccc(C)cc3)c(C)o2)cc1 | u | 2.8% | x | 23.1µM* | x | x
Cc1cc(N(C)/N=C/c2ccccc2O)nc(-c2ccccc2O)n1 | 5.8µM* | 3.5% | -16.6% | 4.11µM* | 1.4 | 30.1
CCOc1ccc(Br)cc1C1=NN(C(C)=O)C(c2ccc([N+](=O)[O-])s2)O1 (centres undefined) | 18.4µM* | x | 1.5% | 8.2µM* | u | -26.1
CCOc1ccccc1NC(=O)CSc1n[nH]c(=O)n1-c1ccccc1 | u | x | x | u | -19.3 | 14.1
Cc1ccc(NC(=O)c2cnc(SCC(=O)NCC3CCCO3)n(C)c2=O)cc1C (centres undefined) | 20.6µM* | x | u | 23.1µM* | -1.6 | -98.3*
Cc1ccc(CSC2=CS(=O)(=O)c3ccccc3N2)cc1 | u | 2.1% | -5.5% | u | 8.1 | -5.7
N#Cc1cc(Oc2cccc3cccnc23)c(-n2nnc3ccccc32)cc1C#N | 7.08µM* | 9.4% | u | 7.94µM* | 1.9 | -59.3*
CCOc1ccc(NC(=O)CCc2nc3cccnc3n2Cc2ccc(OC)cc2)cc1 | -1.9% | 2.3% | x | u | x | x
COc1ccccc1CN1Cc2cccc3c2[C@@H](CC1=O)[C@H](O)[C@H](O)C3 | -6.0% | 0.1% | 16.1% | -5.5% | 2.6 | 19.0
Cc1cc2c(cc1C)C(c1ccccc1OC(C)C)CC(=O)N2 (centres undefined) | u | 5.1% | 0.3% | u | -17.4 | -9.9
O=C(Cn1cnc2ccccc2c1=O)Nc1nnc(SCc2ccc(Cl)cc2)s1 | 2.2% | x | 1.5% | -4.8% | 11.1 | 2.8
O=C(C1CCC(=O)N(C2CCCC2)C1)N1CCN(Cc2cccc(Cl)c2)CC1 (centres undefined) | -27.3% | 3.6% | -5.4% | -25.6% | -13.1 | 9.2
O=C(O)C1C2CCC(C2)C1C(=O)N1CCCC1 (centres undefined) | -11.9% | -1.7% | -0.3% | -16.8% | -18.2 | 17.4
CC(=O)c1sc(Nc2ccccc2)nc1C | -20.3% | x | x | -15.5% | x | 29.3
CN1CCN(C(c2ccc(C(F)(F)F)cc2)c2ccc3cccnc3c2O)CC1 (centres undefined) | 8.2µM* | -7.3% | -2.0% | 8.2µM* | 8.9 | -85.0*
COc1ccccc1N1CCN(C(=O)c2cccs2)CC1 | -19.7% | x | 14.0% | -4.2% | 9.1 | -14.2
CSc1ccccc1NC(=O)CSCc1nc2sc(C)c(C)c2c(=O)[nH]1 | -20.9% | -0.9% | -2.1% | u | -3.2 | 44.5
CC1=C(C(=O)OCC2CCCCC2)C(c2ccc(F)cc2F)CC(=O)N1 (centres undefined) | u | -8.5%[12.3 µM] | x | u | x | x
Cc1ccc(S(=O)(=O)Nc2ccccc2-c2ccccc2NS(=O)(=O)c2ccc(C)cc2)cc1 | u | -1.1% | u | u | 7.7 | 6.7
